Hit rate of the full screen: of about 5,500 compounds, about 2,000 (36%) were called active. Inconclusive results (about 18%) are left out. No stated cut-off is given here; in the data, active means normalized growth mostly below about 0.91 (no sharp cut-off); inconclusive means no clear call, values can overlap the other calls; inactive means mostly above about 0.92. The list shows a part of the results.
Assay: chemical genetic growth profiling, strain panel (AID 1159580);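 further: tested at 20 µM; growth read once vehicle control cultures reached saturation at 30 °C; 1 = growth at the plate median or of vehicle wells; lower values mean less growth of the strain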
Conditions: S. cerevisiae deletion strains, growth OD

Measured: normalized growth

CC(=O)N[C@@H](CC(=O)O)C(=O)O
inactive: locus YAL013W, strain DEP1, active compounds read low 1.01 | locus YAL021C, strain ccr4, active compounds read low 0.998 | locus YAL026C, strain drs2, active compounds read low 1.01 | locus YAL030W, strain snc1, active compounds read low 0.997 | locus YBL061C, strain skt5, active compounds read low 1.01 | locus YBR009C, strain hhf1, active compounds read low 1.01 | locus YBR021W, strain FUR4, active compounds read low 1.02 | locus YBR023C, strain chs3, active compounds read low 1 | locus YBR171W, strain sec66, active compounds read low 1 | locus YBR229C, strain ROT2, active compounds read low 1.01 | locus YBR231C, strain swc5, active compounds read low 0.982 | locus YBR279W, strain paf1, active compounds read low 1 | locus YCL011C, strain gbp2, active compounds read low 1.01 | locus YCL016C, strain dcc1, active compounds read low 1 | locus YCL029C, strain bik1, active compounds read low 1.03 | locus YCL069W, strain vba3, active compounds read low 1.01 | locus YCR088W, strain abp1, active compounds read low 1 | locus YDL005C, strain med2, active compounds read low 0.997 | locus YDL035C, strain GPR1, active compounds read low 1 | locus YDL040C, strain nat1, active compounds read low 1.01 | locus YDL074C, strain BRE1, active compounds read low 1.01 | locus YDL101C, strain DUN1, active compounds read low 1.01 | locus YDL134C, strain PPH21, active compounds read low 1.01 | locus YDL185W, strain tfp1, active compounds read low 1.02 | locus YDL192W, strain arf1, active compounds read low 1.02 | locus YDR001C, strain nth1, active compounds read low 1.01 | locus YDR069C, strain doa4, active compounds read low 1.03 | locus YDR101C, strain arx1, active compounds read low 1.02 | locus YDR137W, strain rgp1, active compounds read low 0.997 | locus YDR150W, strain NUM1, active compounds read low 1.01 | locus YDR159W, strain sac3, active compounds read low 0.969 | locus YDR162C, strain NBP2, active compounds read low 1.01 | locus YDR195W, strain ref2 0.972 | locus YDR297W, strain sur2, active compounds read low 1.02 | locus YDR318W, strain mcm21, active compounds read low 1.01 | locus YDR334W, strain swr1, active compounds read low 1.01 | locus YDR335W, strain msn5, active compounds read low 1.01 | locus YDR388W, active compounds read low 1.01 | locus YDR392W, strain spt3, active compounds read low 0.932 | locus YDR502C, strain sam2, active compounds read low 1.02 | locus YEL003W, strain gim4, active compounds read low 1.01 | locus YEL037C, strain rad23, active compounds read low 1.01 | locus YEL061C, strain CIN8 (second series), active compounds read low 1.01 | locus YEL061C, strain CIN8, active compounds read low 1.01 | locus YER015W, strain faa2, active compounds read low 1.01 | locus YER016W, strain bim1, active compounds read low 1 | locus YER110C, active compounds read low 1.02 | locus YER111C, strain swi4, active compounds read low 1.01 | locus YER155C, strain BEM2 (second series), active compounds read low 0.999 | locus YER155C, strain BEM2, active compounds read low 1.01 | locus YER167W, strain BCK2, active compounds read low 1.01 | locus YFR010W, strain ubp6, active compounds read low 1 | locus YGL078C, strain dbp3, active compounds read low 1.01 | locus YGL086W, strain mad1, active compounds read low 1.01 | locus YGL167C, strain pmr1, active compounds read low 1 | locus YGL173C, strain kem1, active compounds read low 1.02 | locus YGL227W, strain vid30, active compounds read low 1.01 | locus YGL240W, strain doc1, active compounds read low 0.984 | locus YGL248W, strain PDE1, active compounds read low 1 | locus YGL253W, strain hxk2, active compounds read low 1.01 | locus YGR078C, strain PAC10, active compounds read low 1.01 | locus YGR135W, strain pre9, active compounds read low 1.01 | locus YGR229C, strain SMI1, active compounds read low 1.01 | locus YGR252W, strain gcn5, active compounds read low 0.959 | locus YHR013C, strain ard1, active compounds read low 1.01 | locus YHR027C, strain rpn1, active compounds read low 0.993 | locus YHR030C, strain SLT2, active compounds read low 1.01 | locus YHR079C, strain IRE1 (second series), active compounds read low 1.01 | locus YHR094C, strain hxt1, active compounds read low 1.01 | locus YHR129C, strain ARP1, active compounds read low 0.997 | locus YHR142W, strain chs7, active compounds read low 1.01 | locus YHR200W, strain rpn10, active compounds read low 1.02 | locus YIL066C, strain RNR3, active compounds read low 1.02 | locus YIL073C, strain SPO22, active compounds read low 1.02 | locus YIL125W, strain kgd1, active compounds read low 1.01 | locus YIR030C, strain dcg1, active compounds read low 1.03 | locus YJL092W, strain hpr5, active compounds read low 1.01 | locus YJL095W, strain BCK1 (second series), active compounds read low 0.999 | locus YJL095W, strain BCK1, active compounds read low 1.02 | locus YJL115W, strain asf1, active compounds read low 1 | locus YJL129C, strain trk1, active compounds read low 1 | locus YJL134W, strain LCB3, active compounds read low 1.01 | locus YJL154C, strain vps35, active compounds read low 1.01 | locus YJL164C, strain tpk1, active compounds read low 1 | locus YJL166W, strain qcr8, active compounds read low 1.01 | locus YJL168C, strain set2, active compounds read low 1.01 | locus YJL187C, strain SWE1 (second series), active compounds read low 1.01 | locus YJL187C, strain SWE1, active compounds read low 1.03

Source: PubChem BioAssay AID1159580 (chemical genetic matrix, 2015)
